Source: PubChem BioAssay (EPA / NIEHS)
Values joined by “and” are separate entries in the source; they are usually repeats but may differ in a detail not shown here. Identical values can stand only once. The source holds several records for some structures; these can differ, active in one and inactive in another. Active and inactive are the calls of the source. How the source made its calls: active means hit-call score of the fitted dose curve at least 0.9, where 1 is the maximum; inactive means score below 0.9.

Tests used:
[1] = read-out: Human Leukocyte Antigen - DR isotype (HLADR), HLA-DRA (gene 3122); assay: BSK_CASM3C_HLADR: BioMAP Diversity Plus: CASM3C Assay for Human Leukocyte Antigen - DR isotype (HLADR) Biomarker Activity (AID 2283043); conditions: primary human coronary artery smooth muscle cells; actives raise or lower the signal;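 further: cell-surface HLA-DR protein level quantified by ELISA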
[2] = read-out: Macrophage colony-stimulating factor (MCSF), CSF1 (gene 1435); assay: BSK_CASM3C_MCSF: BioMAP Diversity Plus: CASM3C Assay for Macrophage colony-stimulating factor (MCSF) Biomarker Activity (AID 2283044); conditions: primary human coronary artery smooth muscle cells; actives raise or lower the signal;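 further: M-CSF protein amount quantified by ELISA after 24 h exposure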
[3] = read-out: Low-density lipoprotein receptor (LDLR), LDLR (gene 3949); assay: BSK_CASM3C_LDLR: BioMAP Diversity Plus: CASM3C Assay for Low-density lipoprotein receptor (LDLR) Biomarker Activity (AID 2283045); conditions: primary human coronary artery smooth muscle cells; actives raise or lower the signal;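 further: LDLR protein level on the cell surface quantified by ELISA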
[4] = read-out: Monocyte Chemoattractant Protein-1 (MCP1), CCL2 (gene 6347); assay: BSK_CASM3C_MCP1: BioMAP Diversity Plus: CASM3C Assay for Monocyte Chemoattractant Protein-1 (MCP1) Biomarker Activity (AID 2283046); conditions: primary human coronary artery smooth muscle cells; actives raise or lower the signal;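 further: MCP-1 level quantified by ELISA 24 h after dosing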
[5] = BSK_CASM3C_Proliferation: Cell Proliferation Assessment in the BioMAP Diversity Plus: CASM3C Assay (AID 2283047); conditions: primary human coronary artery smooth muscle cells;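 further: sulforhodamine B total protein stain as relative cell number at 560 nm; sub-confluent cells exposed 48 h before staining; fitted both ways against DMSO so gain or loss of cell number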
[6] = read-out: Monokine induced gamma interferon (MIG), CXCL9 (gene 4283); assay: BSK_CASM3C_MIG: BioMAP Diversity Plus: CASM3C Assay for Monokine induced gamma interferon (MIG) Biomarker Activity (AID 2283048); conditions: primary human coronary artery smooth muscle cells; actives raise or lower the signal;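 further: MIG protein level measured by ELISA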
[7] = read-out: serum amyloid A (SAA), SAA1 (gene 6288); assay: BSK_CASM3C_SAA: BioMAP Diversity Plus: CASM3C Assay for serum amyloid A (SAA) Biomarker Activity (AID 2283049); conditions: primary human coronary artery smooth muscle cells; actives raise or lower the signal;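 further: SAA protein level quantified by ELISA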
[8] = BSK_CASM3C_SRB: Viability Assessment in the BioMAP Diversity Plus: CASM3C Assay (AID 2283050); conditions: primary human coronary artery smooth muscle cells;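 further: total protein by SRB staining as cytotoxicity measure in parallel cultures; cells exposed to compound for 24 h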
[9] = read-out: Thrombomodulin, THBD (gene 7056); assay: BSK_CASM3C_Thrombomodulin: BioMAP Diversity Plus: CASM3C Assay for Thrombomodulin Biomarker Activity (AID 2283051); conditions: primary human coronary artery smooth muscle cells; actives raise or lower the signal;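 further: thrombomodulin protein level measured by ELISA 24 h after dosing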
[10] = read-out: Tissue Factor, F3 (gene 2152); assay: BSK_CASM3C_TissueFactor: BioMAP Diversity Plus: CASM3C Assay for Tissue Factor Biomarker Activity (AID 2283052); conditions: primary human coronary artery smooth muscle cells; actives raise or lower the signal;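 further: cell surface tissue factor protein level read by ELISA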

SMILES	AC50 [1]	outcome [2]	outcome [3]	outcome [4]	AC50 [5]	outcome [6]	outcome [7]	outcome [8]	outcome [9]	outcome [10]	outcome [1]	outcome [5]	AC50 [2]	AC50 [4]	AC50 [6]	AC50 [7]	AC50 [8]	AC50 [9]	AC50 [10]	AC50 [3]
C=CC=CC=CCCCCC	5 µM (active)	inactive	inactive	inactive	5 µM (active)	inactive	inactive	inactive	inactive	inactive										
c1ccc2c(c1)ccc1ncccc12		inactive	inactive	inactive		inactive	inactive	inactive	inactive	inactive	inactive	inactive								
CCCCNc1ccc(NCCCC)c2c1C(=O)c1ccccc1C2=O		inactive	inactive	inactive		inactive	inactive	inactive	inactive	inactive	inactive	inactive								
c1ccc(-c2ccccn2)nc1		inactive	inactive	inactive		inactive	inactive	inactive	inactive	inactive	inactive	inactive								
C#CC1(O)CC[C@H]2[C@@H]3CCC4=CCCC[C@@H]4[C@H]3CC[C@@]21C (stereo partly specified)	34.8 µM (active)		inactive		8.11 µM (active)								20 µM (active)	32.1 µM (active)	20 µM (active)	20 µM (active)	31 µM (active)	20 µM (active)	20 µM (active)	
Nc1ccc(N)c(Cl)c1			inactive	inactive	28.7 µM (active)	inactive	inactive	inactive		inactive	inactive		8.11 µM (active) and 1.83 µM (active)		6.03 µM (active)		16.1 µM (active)	2.9 µM (active) and 3.08 µM (active)	1.13 µM (active)	
CCOC(=O)c1ccccc1C(=C1C=C(Br)C(=O)C(Br)=C1)c1cc(Br)c(O)c(Br)c1		inactive	inactive		20.3 µM (active) and 22.1 µM (active)		inactive	inactive		inactive	inactive			17.4 µM (active) and 20 µM (active)	19.4 µM (active) and 22.2 µM (active)			15.8 µM (active) and 20.4 µM (active)		
C=CCOCC(O)CCl (stereo unspecified)		inactive	inactive	inactive		inactive	inactive	inactive	inactive	inactive	inactive	inactive								
S=C(NC1CCCCC1)NC1CCCCC1		inactive	inactive	inactive		inactive	inactive	inactive		inactive	inactive	inactive						20 µM (active)		
O=C(Nc1ccccc1SSc1ccccc1NC(=O)c1ccccc1)c1ccccc1	5.29 µM (active)	inactive	inactive	inactive	5.1 µM (active)	inactive		inactive		inactive						5.22 µM (active)		5.27 µM (active)		
C=CCOc1c(Br)cc(Br)cc1Br	26.8 µM (active)				29.5 µM (active)	inactive			inactive				28.3 µM (active)	32.3 µM (active)		20 µM (active)	30.4 µM (active)		16.9 µM (active)	20 µM (active)
c1ccc2c(c1)ccc1cc3c(ccc4ccccc43)cc12		inactive	inactive	inactive		inactive	inactive	inactive	inactive	inactive	inactive	inactive						0.0962 µM (active)		
CN1C(=O)N(C)C(O)C1O (stereo unspecified)		inactive	inactive	inactive		inactive	inactive	inactive	inactive	inactive	inactive	inactive								
CC(C)(c1cc(Br)c(OCCO)c(Br)c1)c1cc(Br)c(OCCO)c(Br)c1			inactive	inactive		inactive	inactive	inactive	inactive	inactive	inactive	inactive	4.39 µM (active)							
O=C(c1ccc(O)cc1)c1ccc(O)cc1O		inactive	inactive	inactive	15.7 µM (active) and 10.5 µM (active)	inactive	inactive	inactive	inactive	inactive	inactive									
CC1OC1C1CCC2(C)OC2C1 (stereo unspecified)		inactive	inactive	inactive		inactive	inactive	inactive	inactive	inactive	inactive	inactive								
O=c1c2ccccc2oc2ccccc12		inactive	inactive	inactive		inactive	inactive	inactive	inactive		inactive	inactive							2.7 µM (active)	
N#[N+]c1ccc2c(S(=O)(=O)[O-])cccc2c1O		inactive	inactive	inactive		inactive	inactive	inactive	inactive	inactive	inactive	inactive								

SMILES	AC50 [1]	outcome [2]	outcome [3]	outcome [4]	AC50 [5]	outcome [6]	outcome [7]	outcome [8]	outcome [9]	outcome [10]	outcome [1]	outcome [5]	AC50 [2]	AC50 [4]	AC50 [6]	AC50 [7]	AC50 [8]	AC50 [9]	AC50 [10]	AC50 [3]
CC(C)C(=O)C(C)C		inactive	inactive	inactive		inactive	inactive	inactive	inactive	inactive	inactive	inactive								
CCCCCCCCCCCCCCCC[N+](C)(C)CC	2.97 µM (active)				1.61 µM (active)				inactive				1.93 µM (active)	3.54 µM (active)	6.02 µM (active)	2.61 µM (active)	1.88 µM (active)		2.19 µM (active)	2.94 µM (active)
COc1ccc2nc(N)sc2c1		inactive	inactive	inactive		inactive	inactive	inactive	inactive	inactive	inactive	inactive								
CCCCCCCCc1ccc(Nc2ccc(CCCCCCCC)cc2)cc1		inactive	inactive	inactive	14.9 µM (active)	inactive	inactive	inactive	inactive	inactive	inactive									
O=C1CCCN1CCO		inactive	inactive	inactive		inactive	inactive	inactive	inactive	inactive	inactive	inactive								
C=CC(=O)OCC(Br)CBr (stereo unspecified)	11.1 µM (active)				28.5 µM (active)		inactive						20 µM (active)	27.1 µM (active)	28 µM (active)		28.4 µM (active)	32.8 µM (active)	29.1 µM (active)	36 µM (active)
CCCCC/C=C\C/C=C\CCCCCCCC(=O)OC	20 µM (active)				14.4 µM (active)		inactive		inactive				20 µM (active)	33.7 µM (active)	31.1 µM (active)		31.7 µM (active)		11.4 µM (active)	28.7 µM (active)
C/C=C\C/C=C/CCCCCCCCOC(C)=O	20 µM (active)		inactive	inactive	26.4 µM (active)				inactive				20 µM (active)		28.5 µM (active)	32.3 µM (active)	36.9 µM (active)		6.46 µM (active)	
CCO[Si](CCCN=C=O)(OCC)OCC		inactive	inactive	inactive		inactive	inactive	inactive	inactive	inactive	inactive	inactive								
CCCCC(CC)COCC1CO1 (stereo unspecified)		inactive	inactive	inactive		inactive	inactive	inactive	inactive	inactive	inactive	inactive								
CCOc1nc(F)cc2nc(S(=O)(=O)Nc3c(Cl)cccc3C(=O)OC)nn12		inactive	inactive	inactive		inactive	inactive	inactive	inactive	inactive	inactive	inactive								
CCCCC(CC)COC(=O)c1ccccc1O (stereo unspecified)		inactive	inactive	inactive		inactive	inactive	inactive	inactive	inactive	inactive	inactive								
C=C[Si](OC(C)=O)(OC(C)=O)OC(C)=O		inactive	inactive	inactive		inactive	inactive	inactive	inactive	inactive	inactive	inactive								1.25 µM (active)
COCc1c(C(C)C)nc(C(C)C)c(/C=C/[C@@H](O)C[C@@H](O)CC(=O)O)c1-c1ccc(F)cc1		inactive	inactive	inactive	0.056 µM (active)	inactive	inactive	inactive			inactive							0.00777 µM (active)	0.00777 µM (active)	
CO[Si](OC)(OC)c1ccccc1	3.86 µM (active)	inactive	inactive	inactive		inactive	inactive	inactive	inactive	inactive	inactive	inactive								
O=Nc1ccc(O)cc1		inactive	inactive	inactive		inactive	inactive	inactive	inactive	inactive	inactive	inactive								
CCO[Si](C)(OCC)OCC		inactive	inactive	inactive		inactive	inactive	inactive	inactive	inactive	inactive	inactive								
O=C(Cl)c1cc(C(=O)Cl)cc(C(=O)Cl)c1	15.5 µM (active)				7.85 µM (active)								14.5 µM (active)	32 µM (active)	29.2 µM (active)	20 µM (active)	15 µM (active)	36.3 µM (active)	20 µM (active)	12.3 µM (active)
